Measured values reported in PubChem BioAssay.
Calls of active or inactive are those of the source.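 Rule for the calls, unless noted: active = inhibition of the reporter signal at or above 50%; inactive = inhibition below 50%.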

Legend:
[1] = inhibitors of TNFa-induced NFkB p65 translocation, primary screen, imaging, HUVEC, MLSMR starter and 10KST1 sets (AID 438;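 active = inhibition above 20% together with a positive visual image hit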;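 note: compound added about 3h40 before a 20 min TNFalpha stimulation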;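 for inhibition: signal is the nuclear over cytoplasmic p65 intensity ratio per well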); conditions: HUVEC TNFa-induced p65 nuclear translocation; cell count: measured here: nuclei count (cytotoxicity indicator), at 2.08 µM; inhibition: at 2 µM, stronger effect = higher value, 0% TNFa-plus-vehicle, 100% no-TNFa wells
[2] = inhibitors of mutant huntingtin aggregation, primary screen, imaging, exon1htt(103Q)mCFP cells, high-content imaging (AID 483;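 active = visual image review flags a hit and inhibition of aggregation exceeds 20%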;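 note: compound exposure lasted 3 days before fixation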;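 for nuclei count: percent of the per-plate median nuclei count of sample wells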); conditions: exon1htt(103Q)mCFP cell line, aggregate imaging, at 2 µM; inhibition of aggregation: stronger effect = higher value; nuclei count: measured here: cell count, toxicity
[3] = inhibitors of E-selectin induction by TNFa, primary screen, imaging, HUVEC, immunofluorescence, MLSMR starter and 10KST1 sets (AID 487;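 active = visually confirmed hit in the image check and inhibition above 20%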;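 for inhibition: signal is fraction of cell area covered by stained E-selectin grains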;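 for nuclei count: 100% = median nuclei count of all wells on the same plate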); conditions: HUVEC TNFalpha-induced E-selectin immunofluorescence imaging, at 2 µM; inhibition: stronger effect = higher value; nuclei count: measured here: cell number, toxicity
[4] = target: Voltage-gated potassium channel subunit beta-2 (Rattus norvegicus) (UniProt P62483); assay: KvBeta enzyme negative modulators, primary screen, biochemical, NADPH fluorescence (AID 622;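 active = fluorescence slope higher than the sample average by over 3 SD, cut at about -0.22 in these data, passing the limit was not always enough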;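 note: slope of raw intensity against log time taken from 70 to 1610 s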); conditions: recombinant KvBeta, 4-cyanobenzaldehyde reduction, at 10 µM, stronger effect = higher value
Chain of Voltage-gated potassium channel subunit beta-2 (Rattus norvegicus) (P62483 whole entry, looked up): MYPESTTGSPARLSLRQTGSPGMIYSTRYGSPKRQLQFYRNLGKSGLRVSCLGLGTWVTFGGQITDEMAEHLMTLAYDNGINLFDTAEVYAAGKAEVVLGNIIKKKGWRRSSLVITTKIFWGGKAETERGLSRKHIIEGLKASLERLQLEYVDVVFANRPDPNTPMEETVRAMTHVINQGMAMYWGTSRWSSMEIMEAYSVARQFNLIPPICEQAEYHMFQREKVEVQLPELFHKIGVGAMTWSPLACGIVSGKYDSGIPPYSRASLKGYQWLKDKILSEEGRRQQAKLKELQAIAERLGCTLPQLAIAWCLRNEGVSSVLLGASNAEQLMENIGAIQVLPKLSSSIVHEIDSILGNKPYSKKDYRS

[5] = target: Voltage-gated potassium channel subunit beta-2 (Rattus norvegicus) (UniProt P62483); assay: KvBeta positive modulators, primary screen, biochemical, NADPH fluorescence (AID 623;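 active = NADPH fluorescence slope more negative than the mean of all samples by about 3 SD, 99.7% confidence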;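 note: fluorescence intensity change per second fitted from 20 to 320 s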); conditions: Recombinant KvBeta, NADPH fluorescence decrease slope, 10 min; at 10 µM; stronger effect = lower value
[6] = target: Alpha-2C adrenergic receptor (Homo sapiens) (UniProt P18825); assay: modulators of alpha2C/GIRK thallium flux, primary screen, cell-based, HEK293 alpha2C/GIRK1/2 (AID 624;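 active = fluorescence slope after compound addition differing from the mean of all screened samples at 99.7% confidence, in either direction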;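 note: slope of fluorescence ratio to pre-addition baseline per second over 15 to 24 s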); conditions: thallium flux BTC fluorescence, at 10 µM, actives lie on both sides
Chain of Alpha-2C adrenergic receptor (Homo sapiens) (P18825 whole entry, looked up): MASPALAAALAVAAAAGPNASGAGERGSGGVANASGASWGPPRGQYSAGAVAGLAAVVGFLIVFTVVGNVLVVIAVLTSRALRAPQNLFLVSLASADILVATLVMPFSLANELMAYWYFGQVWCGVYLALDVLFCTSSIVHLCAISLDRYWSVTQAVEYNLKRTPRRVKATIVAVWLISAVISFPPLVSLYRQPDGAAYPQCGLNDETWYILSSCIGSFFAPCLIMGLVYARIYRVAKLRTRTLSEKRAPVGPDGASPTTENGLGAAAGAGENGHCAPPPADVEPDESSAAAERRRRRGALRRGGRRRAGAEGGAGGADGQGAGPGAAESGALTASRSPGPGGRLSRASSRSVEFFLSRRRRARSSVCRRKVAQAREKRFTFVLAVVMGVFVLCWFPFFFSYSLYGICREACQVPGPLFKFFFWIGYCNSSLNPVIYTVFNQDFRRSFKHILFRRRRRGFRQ

[7] = inhibitors of Sendai virus-induced IRF3 signaling, primary screen, TLR/RLR signaling modifier project, cell-based, Sendai virus stimulus, luciferase, 10K MLSCN set (AID 602276;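 active = inhibition at or above 50% at 10 µM; inactive = inhibition below 50%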;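 note: firefly luciferase from ISG56 promoter only with Renilla not read in this screen; 0% = Sendai virus plus DMSO and 100% = medium plus DMSO without virus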); conditions: HEK293 RL24 IRF3 luciferase reporter, at 10 µM, stronger effect = higher value
[8] = inhibitors of poly I:C-induced TLR3 signaling, primary screen, cell-based, poly I:C stimulus, luciferase, 10K MLSCN set (AID 602277); conditions: HEK293-TLR3 RL24 IRF3 luciferase reporter, at 10 µM, stronger effect = higher value

Row | SMILES | cell count [1] | inhibition [1] | inhibition of aggregation [2] | nuclei count [2] | inhibition [3] | nuclei count [3] | fluorescence slope [4] | NADPH fluorescence slope [5] | slope [6] | inhibition [7] | inhibition [8]
1 | c1ccc2c(c1)CNC1(CCCCC1)C2 | 362 | -3.4% (inactive) | 13% (inactive) | 114% | -2.1% (inactive) | 103% | -0.552 (inactive) | 2.5e-05 (inactive) | 0.00453 (inactive) | 13.3% (inactive) | 14.2% (inactive)
2 | O=P(O)(CN1CCCCCC1)CN1CCCCCC1 | 575 | 13.9% (inactive) | -5.3% (inactive) | 107% | 6% (inactive) | 112% | -0.484 (inactive) | -5.2e-05 (inactive) | 0.0053 (inactive) | -7.54% (inactive) | 17.4% (inactive)
3 | CCCN1CCN(CCCNC(=O)C2CCCN(c3nc4ccc(OCC)cc4s3)C2)CC1 (stereo not drawn) | 513 | -14% (inactive) | 23.6% (inactive) | 121% | -18.5% (inactive) | 119% | -0.398 (inactive) | -4.5e-05 (inactive) | 0.00402 (inactive) | -9.58% (inactive) | -10.2% (inactive)
4 | Cc1onc(-c2ccccc2Cl)c1C(=O)Nc1cccnc1 | 286 | -2.3% (inactive) | 1.8% (inactive) | 106% | -78.5% (inactive) | 148% | -0.452 (inactive) | 2.6e-05 (inactive) | 0.00566 (inactive) | 0.844% (inactive) | 32.2% (inactive)
5 | COc1ccccc1-c1nnc(NC(=O)c2ccc(S(=O)(=O)N(C)Cc3ccccc3)cc2)o1 | 391 | 6.1% (inactive) | 9.9% (inactive) | 92.8% | -6.7% (inactive) | 99.4% | -0.478 (inactive) | -1.3e-05 (inactive) | 0.00777 (inactive) | 14.7% (inactive) | 25.7% (inactive)
6 | CCOc1ccc(C2C=C(c3ccc(F)cc3)Nc3ncnn32)cc1 (stereo not drawn) | 548 | 11.5% (inactive) | -15.6% (inactive) | 74.5% | -113% (inactive) | 125% | -0.0654 (active) | -6.9e-06 (inactive) | 0.00554 (inactive) | 6.86% (inactive) | 12.6% (inactive)
7 | COC(=O)CSC1=C(C#N)C(c2ccc(F)cc2)CC(=O)N1 (stereo not drawn) | 591 | 2.5% (inactive) | -6.5% (inactive) | 91.8% | 0.6% (inactive) | 91% | -0.542 (inactive) | -3.8e-05 (inactive) | 0.00754 (inactive) | 10.2% (inactive) | 19.4% (inactive)
8 | COC(=O)c1ccccc1OCC(=O)NC1CCCCC1 | 400 | 2.8% (inactive) | -13.9% (inactive) | 110% | -140% (inactive) | 112% | -0.511 (inactive) | -1.1e-05 (inactive) | 0.00395 (inactive) | -18.9% (inactive) | -61.5% (inactive)
9 | COc1ccc2[nH]c(=O)c(CN(C(=O)c3ccncc3)C(C)C)cc2c1 | 438 | -6.2% (inactive) | 4.6% (inactive) | 120% | -13% (inactive) | 147% | -0.448 (inactive) | -5.5e-05 (inactive) | 0.00387 (inactive) | 8.68% (inactive) | 37.7% (inactive)
10 | CCN1C(=O)c2cccc3c(NC(=O)c4ccc(S(=O)(=O)N(C)C)cc4)ccc1c23 | 323 | -7.9% (inactive) | -2.1% (inactive) | 109% | -23.9% (inactive) | 111% | -0.319 (inactive) | -4.5e-05 (inactive) | 0.0056 (inactive) | 23.8% (inactive) | 30.8% (inactive)
11 | O=C(CSc1nnc(-c2ccncc2)o1)Oc1ccccc1 | 662 | -2.6% (inactive) | -12.9% (inactive) | 109% | -84.7% (inactive) | 109% | -0.39 (inactive) | -5.2e-05 (inactive) | 0.00449 (inactive) | 16.3% (inactive) | 13.7% (inactive)
12 | O=C(NCCCNC(=O)c1ccccn1)c1ccccn1 | 711 | -11.9% (inactive) | -10.1% (inactive) | 97.9% | -77.9% (inactive) | 105% | -0.491 (inactive) | -7e-05 (inactive) | 0.00516 (inactive) | 15.1% (inactive) | 20% (inactive)
13 | CN(C)C(=O)N1CCC(C(=O)NC2CCCCCCC2)CC1 | 545 | 7.4% (inactive) | 36.8% (active) | 49.6% | -48.1% (inactive) | 106% | -0.381 (inactive) | -2.2e-05 (inactive) | 0.00533 (inactive) | 13% (inactive) | 18.9% (inactive)
14 | COC(=O)c1c(N)sc(C(=O)N2CCOCC2)c1C | 261 | -5.1% (inactive) | 3% (inactive) | 82.3% | 60.2% (inactive) | 32.3% | -0.439 (inactive) | -5.8e-06 (inactive) | 0.00581 (inactive) | -4.15% (inactive) | -5.07% (inactive)
15 | Cc1cc2cc(CN(CCCN3CCOCC3)C(=O)NC3CCCCC3)c(=O)[nH]c2cc1C | 540 | -2.5% (inactive) | -7.3% (inactive) | 93.3% | 0.4% (inactive) | 105% | -0.484 (inactive) | 6.2e-07 (inactive) | 0.00496 (inactive) | 10.2% (inactive) | 34.8% (inactive)
16 | Cc1ccc(Cn2ccc(NC(=O)c3cc(-c4cccs4)on3)n2)cc1 | 407 | 0.9% (inactive) | -11.4% (inactive) | 96.9% | -33.4% (inactive) | 99.3% | -0.493 (inactive) | -1.8e-05 (inactive) | 0.00693 (inactive) | -3.96% (inactive) | -7.39% (inactive)
17 | COc1ccc(-c2ccc(-c3nnn(CC(C)=O)n3)cc2)cc1 | 277 | -6.2% (inactive) | -10.7% (inactive) | 111% | -65% (inactive) | 130% | -0.516 (inactive) | -4.2e-05 (inactive) | 0.00693 (inactive) | -41% (inactive) | -130% (inactive)
18 | CCOc1ccc(C(=O)N2CCN(C(=O)c3ccco3)CC2)cc1OCC | 558 | -2.7% (inactive) | -6.8% (inactive) | 111% | 28.1% (inactive) | 93.4% | -0.367 (inactive) | 4.3e-05 (inactive) | 0.00675 (inactive) | 12% (inactive) | 21.2% (inactive)
19 | O=C1c2cccnc2C(=O)N1c1cccc(-c2nc3ccccc3o2)c1 | 339 | 9.1% (inactive) | 28.9% (inactive) | 84% | -87.2% (inactive) | 117% | -0.417 (inactive) | -4e-05 (inactive) | 0.00507 (inactive) | 13.3% (inactive) | 13.5% (inactive)
20 | CCN1C(=O)CC(N2CCC(Nc3ccc(F)cc3)CC2)C1=O (stereo not drawn) | 559 | -9.7% (inactive) | 6.4% (inactive) | 57.1% | -72% (inactive) | 94.1% | -0.541 (inactive) | 6.8e-06 (inactive) | 0.00599 (inactive) | -4.21% (inactive) | -6.01% (inactive)
21 | CC(=O)N1CCN=C1SCc1ccc(Br)cc1 | 442 | 14.5% (inactive) | 15.2% (inactive) | 95.1% | 39.5% (inactive) | 98.6% | -0.632 (inactive) | -9.6e-06 (inactive) | 0.00733 (inactive) | -0.301% (inactive) | 22.3% (inactive)
22 | COCCn1c(SCC(=O)N2CCc3ccccc32)nc2c(c1=O)SC(C)C2 (stereo not drawn) | 499 | -4.4% (inactive) | 13% (inactive) | 87.2% | -0.4% (inactive) | 109% | -0.45 (inactive) | -1.4e-05 (inactive) | 0.00569 (inactive) | 1.65% (inactive) | 22.3% (inactive)
23 | Cc1nnc(SCC(=O)NCCN2C(=O)CSC2=O)s1 | 413 | 2.2% (inactive) | 19.8% (inactive) | 65.4% | -195% (inactive) | 125% | -0.606 (inactive) | -1e-05 (inactive) | 0.00749 (inactive) | 9.12% (inactive) | 19.5% (inactive)
24 | O=C(COC(=O)CSc1nnc(-c2ccc(Cl)cc2)o1)NCc1ccc2c(c1)OCO2 | 517 | -2.4% (inactive) | 4.7% (inactive) | 123% | 9.2% (inactive) | 107% | -0.587 (inactive) | -3.7e-05 (inactive) | 0.00607 (inactive) | 8.92% (inactive) | 17.2% (inactive)
25 | COC(=O)c1cc(S(=O)(=O)N2CCC(C)CC2)ccc1F | 552 | -17% (inactive) | -56.8% (inactive) | 112% | -24.3% (inactive) | 104% | -0.452 (inactive) | -0.000117 (inactive) | 0.00608 (inactive) | 15.3% (inactive) | 29.4% (inactive)
26 | COc1ccc(-n2ncc3c(N4CCN(c5cccc(C)c5C)CC4)ncnc32)cc1 | 589 | -4.7% (inactive) | -12.6% (inactive) | 111% | -22% (inactive) | 105% | -0.566 (inactive) | -3.6e-05 (inactive) | 0.0072 (inactive) | 5.95% (inactive) | 27.1% (inactive)
27 | CCOC(=O)C(CCc1nnc(N)s1)C(=O)OCC | 710 | -6.3% (inactive) | 3.1% (inactive) | 105% | -16.4% (inactive) | 98.7% | -0.474 (inactive) | 1.7e-06 (inactive) | 0.00419 (inactive) | 16.5% (inactive) | 11.9% (inactive)
28 | CCN(CC)CCN1C(=O)Cn2c(C)c(C)c3cccc1c32 | 426 | -6.7% (inactive) | 18.6% (inactive) | 93.7% | -102% (inactive) | 232% | -0.434 (inactive) | -1.1e-05 (inactive) | 0.00506 (inactive) | 15% (inactive) | 24.1% (inactive)
